CRE Fsk mod = modulators of forskolin-stimulated CRE signaling in CHO cells | 71,000 compounds, 2.5% hits | Potency, µM (top dose mostly 38.2 µM), for inactives: top-dose activity change, negative = inhibition, usual class: activators | CHO CRE-bla reporter (cAMP response element driving beta-lactamase), forskolin EC10, beta-lactamase ratio; active = well fitted activation curve with a large enough effect in the signal ratio, with a control signal flat, not every such curve was filed as active; inconclusive = small, poorly fitted or top-dose-only effect, or effect the other way, or a change in a side signal; the % refers to the signal ratio; also: % of control where 0% means no effect
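Cells were plated overnight at 37 °C, exposed to compound titrations plus EC10 NKH 477 for 3 h, then given CCF4 dye for 2 h at room temperature. Blue/green (460/530 nm) ratio was converted to %Activity and AC50 values calculated.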
TSHR agonist = TSH receptor (human) agonism | P16473 | HEK293-CNG-TSHR cells (CNG channel as cAMP sensor), membrane potential dye, cAMP | Potency, µM (series often up to 57.1 µM), for inactives: at the top dose activation, hits mostly activators | 73,000 compounds, 0.48% hits; active = well fitted activation curve with a large enough effect in the main read-out, with a control signal flat, not every such curve was filed as active; inconclusive = small, poorly fitted or top-dose-only effect, or a change in a side signal; inactive = no such curve, though single readings can be large or run the other way; % of control where 0% means no effect;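 also: the control signal comes from parental cells without the receptor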
Target sequence (P16473 whole entry, looked up): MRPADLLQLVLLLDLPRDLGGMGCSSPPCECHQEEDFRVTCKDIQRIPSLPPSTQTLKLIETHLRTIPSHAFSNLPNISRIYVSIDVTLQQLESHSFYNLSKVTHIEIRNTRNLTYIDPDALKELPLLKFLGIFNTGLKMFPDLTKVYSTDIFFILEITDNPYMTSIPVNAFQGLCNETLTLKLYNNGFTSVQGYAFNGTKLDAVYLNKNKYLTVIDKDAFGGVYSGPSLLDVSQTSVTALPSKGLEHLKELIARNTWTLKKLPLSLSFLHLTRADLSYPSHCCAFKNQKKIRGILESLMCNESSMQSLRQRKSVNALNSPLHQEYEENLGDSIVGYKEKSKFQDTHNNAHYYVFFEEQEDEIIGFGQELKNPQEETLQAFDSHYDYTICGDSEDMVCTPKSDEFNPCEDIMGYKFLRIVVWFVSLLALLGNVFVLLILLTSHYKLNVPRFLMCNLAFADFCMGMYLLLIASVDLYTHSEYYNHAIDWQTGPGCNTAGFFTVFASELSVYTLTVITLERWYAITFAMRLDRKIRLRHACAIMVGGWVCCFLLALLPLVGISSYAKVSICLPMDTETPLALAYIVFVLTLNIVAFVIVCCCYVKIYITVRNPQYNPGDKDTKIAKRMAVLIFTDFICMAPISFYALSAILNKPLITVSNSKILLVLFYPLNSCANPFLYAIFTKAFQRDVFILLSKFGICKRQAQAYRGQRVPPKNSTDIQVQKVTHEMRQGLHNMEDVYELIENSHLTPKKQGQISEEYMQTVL
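cAMP rise detected as CNG-channel membrane depolarization by fluorescent dye (emission 590 nm), 30 min after compound, following 60 min dye loading containing 100 uM RO 20-1724 at room temperature. Cells: TSHR/CNG HEK 293, with parental CNG HEK 293 as control.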
IkB sig inh = suppresses IkB signaling in ABC-DLBCL reporter cells. ABC-DLBCL IkBa-CBG/CBR dual luciferase ratio, 4 h; response scale: scaled: untreated 0%, proteasome inhibitor 100%. Potency, µM (series often up to 57.1 µM), without a hit: at the highest dose IkBa stabilization activation. 110,000 compounds, 0.04% hits; active = well fitted curve in the direction sought with a large enough effect in the signal ratio, not every such curve was filed as active; inconclusive = small, poorly fitted or top-dose-only effect, or a change in a side signal; the % refers to the signal ratio;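 also: the direction sought is a rising ratio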
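In this assay, an IκBα–CBG68 fusion accumulates when IKK-driven degradation is blocked; native CBR normalizes for cell number. OCI-Ly3 cells were treated 4 h with compound and doxycycline, then green and red light read after Chroma-Glo addition.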
HEK293 cAMP ctrl = raises cAMP in parental HEK293 cells, TSHR agonist counter-screen; parental HEK293 CNG cAMP sensor, membrane potential fluorescence; Potency, µM (series often up to 57.1 µM), without a hit: at the highest dose activation, most hits filed as activators; 73,000 compounds, 2.5% hits; also: % of control where 0% means no effect; nearly all actives have a fitted effect of over 55% in size
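Counterscreen for endogenous-receptor signalling: CNG-channel HEK 293 cells report cAMP rise by membrane depolarization. After 60 min dye equilibration with 100 uM RO 20-1724, compounds incubated 30 min before bottom-read fluorescence at 590 nm.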
ERK AVP block = blocks ERK signaling stimulated by vasopressin | HEK293-V1b, vasopressin-stimulated pERK AlphaScreen | Potency, µM (titrated, usually from 57.5 µM), for the others: at the top dose activity, negative = inhibition, hits mostly inhibitors | 72,000 compounds, 0.99% hits | AID 995; also: % is scaled to controls: 0 for no effect and ±100 for the full control effect; nearly all actives have a fitted effect of over 55% in size
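Overnight-seeded V1b-HEK293 cells in 1% FBS got compound, then vasopressin (25 nM final, 5 min, 37C), then lysis buffer. AlphaScreen detection of phospho-ERK; activity normalized to basal and full-stimulation controls.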
An asterisk follows results filed as active; ? = inconclusive; . = not tested or not shown; ! = not active in a repeat; [ ] = dose if it differs, or a comment. Hits are enriched below; roughly 3.6% of the tested compounds scored in any of these assays. Unless noted, calls follow the shape of the dose curve; as a rule, active = well fitted curve in the direction sought with a large enough effect; inconclusive = small, poorly fitted or top-dose-only effect, or another doubt; inactive = no such curve, though single readings can be large; an effect the other way counts as inactive or inconclusive. Potency is read from the fitted curve at half-maximal effect.

SMILES	CRE Fsk mod	TSHR agonist	IkB sig inh	HEK293 cAMP ctrl	ERK AVP block
COc1ccc(-c2noc(C3CCCN(C(=O)c4ccccc4OC)C3)n2)cc1OC (stereo unspecified)	9%	?	?	?	-10%
C[C@@H]1OC(OC2CC[C@@]3(C)C(CC[C@@]4(C)C3CC=C3C5CC(C)(C)CC[C@]5(C(=O)OC5OCC(O)[C@@H](O)[C@@H]5OC5O[C@@H](C)[C@H](O[C@H]6OC(CO)C(O)C(O)C6O)C(O)C5O)C(O)C[C@@]34C)C2(C)C)C(O)C(O)[C@H]1OC1OCC(O)C(O)[C@H]1O (stereo partly specified)	.	.	.	.	13µM*
Cn1cccc1C(=O)N1CCC[C@@]2(CCN(Cc3cc(C(F)(F)F)cc(C(F)(F)F)c3)C2)C1	?	?	0%[11.4 µM]	13µM*	-12%
CCOc1ccc(OCC)c(NC(=O)CSc2nc3cccnc3n2C)c1	?	?	?	32µM*	-26%
CN1C(C(=O)Nc2ccc(OC(F)(F)F)cc2)=CC(c2cccs2)=NS1(=O)=O	.	.	1%	.	.
O=C(c1ccco1)c1nnn(Cc2ccccc2)c1-c1ccccc1	?	?	?	32µM*	21%
CCCCNc1nc(Oc2ccc(=O)[nH]n2)nc(N(C)C)n1	.	.	-2%	.	.
CCC(C)n1cnc2c(c1=O)c1nc3ccccc3nc1n2Cc1ccc2c(c1)OCO2 (stereo unspecified)	16µM*	-19%	?	-6%	1%
COC(=O)[C@@]1(Cc2ccccc2)[C@H]2c3cc(C(=O)N4CCCC4)n(CCSCCO)c3C[C@H]2CN1C(=O)c1ccccc1	?	?	.	?	-14%
O=c1c2ccccc2nc(SCc2cn3ccsc3n2)n1-c1ccccc1F	5µM*	?	7%	?	-20%
COc1cc(-c2c(C#N)c(N)nc3c2c(C)nn3-c2ccc(C)c(C)c2)cc(OC)c1OC	2.5µM*	14%	0%	7%	-12%
CC(=O)c1ccc(NC(=O)CSc2nc(-c3ccc(C)cc3)nc3c2c(=O)n(C)c(=O)n3C)cc1	.	.	-1%	.	.
Cc1cc(C)c(S(=O)(=O)N2CCC(N3CCN(Cc4ccccc4)C(=O)C3=O)CC2)c(C)c1	.	.	-1%	.	.
O=C1c2ccc(Oc3ccc4c(c3)C(=O)N(CCCCO)C4=O)cc2C(=O)N1CCCCO	19%	10%	?	1%	20µM*
Cc1ccc2[nH]c(=O)c(CN(Cc3nnnn3C3CCCC3)C3CCCCC3)cc2c1	1%	.	2%	24%	-11%
CCC(c1nnnn1Cc1ccc(F)cc1)N1CCN(C2CCCCC2)CC1 (stereo unspecified)	-2%	?	0%	0.63µM*	10%
O=C(OCc1nc(-c2ccccc2)oc1COC(=O)c1ccco1)c1ccco1	25%	?	0%	?	-10%
CCOC(=O)c1c(C)[nH]c(C(=O)OCC(=O)Nc2cc(C)ccc2OC)c1C	?	8%	-1%	3%	-28%
Cn1c(=O)oc2cc(S(=O)(=O)CCC(=O)NCc3ccccc3)ccc21	.	.	0%	.	.
c1ccc2c(c1)oc1c(NCCCn3ccnc3)ncnc12	24%	4%	-1%	7%	-13%
N#Cc1c(-c2ccco2)cc(-c2ccc(F)cc2)nc1N	13µM*	?	3%	?	5%
O=C(OCc1nnc(-c2ccccc2)o1)c1cn(-c2ccccc2)nc1-c1ccccc1	?	28%	3%	16%	25%
CCNc1ncc2nc(C)c(=O)n(Cc3ccc(F)cc3)c2n1	?	-1%	2%[11.4 µM]	15%	-18%
N=C1C=CC(=C(c2ccc(N)cc2)c2ccc(N)cc2)C=C1	10%[7.6 µM]	?	14%[11.4 µM]	23%[11.4 µM]	13µM*
COC(=O)[C@@]1(Cc2ccc(OC)cc2)[C@H]2c3cc(C(=O)N(C)C)n(Cc4ccccc4)c3C[C@H]2CN1C(=O)c1ccccc1	-2%	?	.	13µM*	11%
SMILES	CRE Fsk mod	TSHR agonist	IkB sig inh	HEK293 cAMP ctrl	ERK AVP block
CCC(C)COC(=O)C(C#N)c1nc2ccccc2nc1N1CCCCC1 (stereo unspecified)	?	.	1%	18%	4%
Cc1cc(N2CCCCC2)nc(SCC(=O)c2ccccc2)n1	14%	?	?	?	-20%
CCOC(=O)C1=C(C)OC(N)=C(C#N)C1c1cc2c(cc1Br)OCO2 (stereo unspecified)	5%	.	2%	22%	13%
N#Cc1ccccc1-c1ccc2ncnc(NC3CC3)c2c1	?	9%	0%[11.4 µM]	13%	-30%
CC1(C)CC[C@]2(C(=O)O)CC[C@@]3(C)C(=CCC4[C@@]5(C)CCC(O)[C@@](C)(CO)C5CC[C@@]43C)C2C1 (stereo partly specified)	.	.	.	.	-2%
CC(C)CC(c1nnnn1C(C)C)N1CCN(c2cccc(Cl)c2)CC1 (stereo unspecified)	-6%	?	3%	1µM*	-7%
COc1cccc(Nc2nc3c(S(=O)(=O)c4cc(C)ccc4C)nnn3c3ccsc23)c1	.	.	1%	.	.
CCOC(=O)C1=C(C)OC(N)=C(C#N)C1c1ccsc1 (stereo unspecified)	-8%	?	-1%	20µM*	-16%
O=C(CCCC(=O)N(CC(=O)NC1CCCCC1)CC1CCCO1)Nc1ccccn1 (stereo unspecified)	2%	?	-4%	?	6%
O=C(OCC#CCSc1nc2ccccc2s1)c1ccco1	-3%	39%	-1%	11%	20%
Cn1nc(-c2ccc(C(=O)N3CCN(c4ccccc4)CC3)cc2)c2ccccc2c1=O	-10%	18%	-1%	13%	8%
Cc1cccc(-n2ccnc2SCC(=O)Nc2nc3ccccc3s2)c1	.	.	0%	.	.
O=S1(=O)C=C(Sc2nc3cc(Cl)ccc3o2)c2ccccc21	?	2%	?	7%	10µM*
CCn1c(C(=O)N2CCCC(C(=O)NCCc3ccc(C)cc3)C2)cc2sccc21 (stereo unspecified)	-4%	?	?	?	?
CCOC(=O)c1ccccc1NC(=O)Cn1c(-c2nonc2N)nc2ccccc21	2µM*	?	7%	25µM*	18%
CCN(Cc1nc2ccccc2c(=O)[nH]1)Cc1nc2cc(OC)c(OC)cc2c(=O)[nH]1	4µM*	0%	-3%	-4%	?
Cc1c(C(=O)NCc2ccccc2)sc2nc[nH]c(=O)c12	.	.	-3%	.	.
COc1ccc(C2C(C(=O)N3CC(C)CC(C)C3)c3ccccc3C(=O)N2C)cc1 (stereo unspecified)	-4%	?	0%	16µM*	10%
O=C(CSc1nc2cccnc2n1Cc1ccccc1)NCc1ccco1	-12%	?	9%	6.3µM*	?
C=C(C)C(=O)OCC1CN2C(CCC(C)C2c2ccc(Br)cc2)C(=O)O1 (stereo unspecified)	.	?	.	1.6µM*!	11%[11.5 µM]

Screening data: PubChem, National Center for Advancing Translational Sciences (NCATS)
